Experimental data reported in PubChem BioAssay (NCATS).
Records with an inconclusive call do not appear. Values without a mark were called inactive. Active and inactive are the calls of the source. Calls come from the whole dose curve; as a rule, active = well fitted cell-killing curve with a large enough effect; inconclusive = small, poorly fitted or top-dose-only effect, or effect the other way; inactive = no such curve, though single readings can be large or run the other way.

Assay: Quantitative High-Throughput drug screen in 47 multiple myeloma cell lines against the NCATS MIPE library collection: OPM2_DSMZ cell viability assay (AID 1919872); note: nearly all actives have a fitted effect of over 30% in size
Settings: OPM2 myeloma viability, CellTiter-Glo ATP luminescence, 48 h; series mostly up to 45.8 µM; viability (% of DMSO): at the top concentration
Text: PI: Beverly A. Mock Ph.D.
Laboratory of Cancer Biology and Genetics,
Center for Cancer Research, National Cancer Institute,
National Institute of Health, Bethesda, Maryland
Drug resistance and disease progression are common in multiple myeloma (MM) patients, underscoring the need for new therapeutic combinations. […] We hypothesized that effective combinations would reduce MYC expression and enhance p16 activity. […] These preclinical data identify potentially useful drug combinations for evaluation in drug-resistant MM and reveal potential mechanisms of combined drug sensitivity.
Described herein is the primary MIPE qHTS used to cherrypick compounds. Validated compounds were then further tested for potential synergistic activiy.
[1] Peat TJ, Gaikwad SM, Dubois W, Gyabaah-Kessie N, Zhang S, Gorjifard S, Phyo Z, Andres M, Hughitt VK, Simpson RM, Miller MA, Girvin AT, Taylor A, Williams D, D'Antonio N, Zhang Y, Rajagopalan A, Flietner E, Wilson K, Zhang X, Shinn P, Klumpp-Thomas C, McKnight C, Itkin Z, Chen L, Kazandijian D, Zhang J, Michalowski AM, Simmons JK, Keats J, Thomas CJ, Mock BA. Drug combinations identified by high-throughput screening promote cell cycle transition and upregulate Smad pathways in myeloma. Cancer Lett. 2023 Aug 1;568:216284. doi: 10.1016/j.canlet.2023.216284. Epub 2023 Jun 24. PMID: 37356470; PMCID: PMC10408729.
SEQUENCE No. (e.g., 1, 2, 3, etc.); […] (e.g., Cells, Incubation, Reagent, etc.); VALUE and DESCRIPTION.
1; Cells; 5 uL; white, solid bottom 1536-well Greiner assay plate.
2; Compounds; 23 nL; Kalypsis pin tool (Wako USA) equipped with a 1536-well pin head to transfer to the assay plates.
3; Incubation; 48 hours; 37C incubation.
4; Reagent;5uL; CellTiter Glo (Promega).
5; Detector; 425V; Luminescence; Viewlux PerkinElmer.
NOTES (numbers refer to Sequence numbers above)
1. The cell-based screening methods employed in this study were like those previously published. Briefly, the corresponding myeloma cell lines were screened in 1,536-well plates with 500 cells, 5-uL per well for inhibition of cell viability (assessed by measuring ATP levels with CellTiterGlo).
2. NCATS MIPE 4.0 library of approved and investigational drugs were added using the Kalypsis pin tool. Wells treated with DMSO only for 100% viability and media only wells for 0% viability were used as controls.
3. The assay plates were covered and incubated for 48 hours in a 37C, 5% CO2 incubator with controlled humidity.
4. After 48 hours, CellTilter-GloTM luminescent substrate mix (Promega) reagent was added to the assay plate and plates we incubated for 5 min at room temperature.
5. Signal was measured as median relative luminescence units on a ViewLux (PerkinElmer) multiplate reader.
[1] Heske CM, Davis MI, Baumgart JT, Wilson K, Gormally MV, Chen L, Zhang X, Ceribelli M, Duveau DY, Guha R, Ferrer M, Arnaldez FI, Ji J, Tran HL, Zhang Y, Mendoza A, Helman LJ, Thomas CJ. Matrix Screen Identifies Synergistic Combination of PARP Inhibitors and Nicotinamide Phosphoribosyltransferase (NAMPT) Inhibitors in Ewing Sarcoma. Clin Cancer Res. 2017 Dec 1;23(23):7301-7311. doi: 10.1158/1078-0432.CCR-17-1121. Epub 2017 Sep 12. PMID: 28899971; PMCID: PMC6636827.
Potency is the fitted concentration of half-maximal effect.

| SMILES | Potency | viability (% of DMSO) |
| --- | --- | --- |
| C[C@@H](NC(=O)c1ncnc(N)c1Cl)c1ncc(C(=O)Nc2cc(C(F)(F)F)c(Cl)cn2)s1 | 9.35 µM (active) |  |
| O=c1[nH]c(=O)n([C@H]2C[C@@H](O)[C@@H](CO)O2)cc1C(F)(F)F |  | 86.8% |
| CC(C)(OCc1nn(Cc2ccccc2)c2ccccc12)C(=O)O |  | 101% |
| CNC(=O)[C@H](Cc1ccccc1)NC(=O)[C@H](CC(C)C)[C@H](CSc1cccs1)C(=O)NO | 18.7 µM (active) |  |
| CC1=C(CC(=O)O)c2cc(F)ccc2C1=Cc1ccc(S(C)=O)cc1 (stereo not given) |  | 89.7% |
| Cc1ccc2c(c1)C(=O)[C@]1(O)CCN(c3ccccc3)C1=N2 |  | 100% |
| COc1ccnc(CS(=O)c2nc3ccc(OC(F)F)cc3[nH]2)c1OC (stereo not given) |  | 131% |
| Nc1ccc(-c2ccc3ncc4ccc(=O)n(-c5cccc(C(F)(F)F)c5)c4c3c2)cn1 | 0.0059 µM (active) |  |
| Cc1cnc(Nc2cccc(CN3CCOCC3)c2)nc1Nc1cccc(S(=O)(=O)NC(C)(C)C)c1 | 9.35 µM (active) |  |
| C=CCc1cccc(C=NNC(=O)CN2CCN(Cc3ccccc3)CC2)c1O | 16.6 µM (active) |  |
| Cc1cnc(-c2cc(N3CCN(C(=O)CCS(C)(=O)=O)CC3)ncc2Cl)c(C)c1 |  | 102% |
| CCN(CC)CCCCNc1nc2cc(Cl)c(Cl)cc2nc1-c1ccc(-c2cccs2)s1 | 10.5 µM (active) |  |
| CN[C@@H]1[C@@H](O)[C@@H](O[C@@H]2[C@@H](O)[C@H](O[C@H]3O[C@H](CN)[C@@H](O)[C@H](O)[C@@H]3O)[C@@H](N)C[C@@H]2NC(=O)[C@@H](O)CN)OC[C@]1(C)O |  | 90.2% |
| COc1cc(Cl)cn2c(-c3cccc(NC4CNC4)n3)cnc12 |  | 90.8% |
| CN(C)CC[C@H](CSc1ccccc1)Nc1ccc(S(=O)(=O)NC(=O)c2ccc(N3CCN(Cc4ccccc4-c4ccc(Cl)cc4)CC3)cc2)cc1[N+](=O)[O-] | 16.6 µM (active) |  |
| CC(C)c1onc(-c2c(Cl)cccc2Cl)c1COc1ccc(C=Cc2cccc(C(=O)O)c2)c(Cl)c1 |  | 94.9% |
| CN1CCC(COc2cnc(-c3cccc(Cn4nc(-c5cccc(C#N)c5)ccc4=O)c3)nc2)CC1 |  | 103% |
| O=c1[nH]nc(OCCCc2ccc(Cl)cc2)c(NCc2cccnc2)c1Br | 23.5 µM (active) |  |
| O=C(O)Cc1cccc(OCCCN(Cc2cccc(C(F)(F)F)c2Cl)CC(c2ccccc2)c2ccccc2)c1 |  | 87.1% |
| CO[C@H]1/C=C\O[C@@]2(C)Oc3c(C)c(O)c4c(O)c(c(C=NN5CCN(C6CCCC6)CC5)c(O)c4c3C2=O)NC(=O)C(C)=CC=C[C@H](C)[C@H](O)[C@@H](C)[C@@H](O)[C@@H](C)[C@H](OC(C)=O)[C@H]1C | 14.8 µM (active) |  |

| SMILES | Potency | viability (% of DMSO) |
| --- | --- | --- |
| COc1cc2c(cc1OC)[C@@H]1Cc3ccc(OC)c(OC)c3CN1CC2 | 13.2 µM (active) |  |
| CC(=O)OCC(=O)[C@@]12OC(C)(C)O[C@H]1C[C@H]1[C@@H]3C[C@H](F)C4=CC(=O)C=C[C@]4(C)[C@@]3(F)[C@@H](O)C[C@@]12C |  | 94.7% |
| Cc1ccc(C(=O)N(CCCN)[C@@H](c2oc3cc(Cl)ccc3c(=O)c2Cc2ccccc2)C(C)C)cc1 |  | 0.422% |
| N=C1SC(=Cc2ccc(-c3ccc4c(c3)C(=O)NC4=O)o2)C(=O)N1c1ccc(Br)cc1 | 2.64 µM (active) |  |
| CC(C)C[C@@H](N)[C@H](O)C(=O)N[C@H](C(=O)N[C@H](C(=O)N[C@@H](CC(=O)O)C(=O)O)C(C)C)C(C)C |  | 104% |
| C[C@H](c1ccc(F)cc1CCCC(=O)O)N(c1cc(F)ccc1F)S(=O)(=O)c1ccc(Cl)cc1 | 3.32 µM (active) |  |
| COc1ccc(-c2cc3nccn3c(Nc3ncccc3C(N)=O)n2)cc1OC | 8.33 µM (active) |  |
| COc1cc2nccc(Oc3ccc(NC(=O)Nc4ccc(F)cc4F)c(F)c3)c2cc1OC | 4.69 µM (active) |  |
| Fc1ccc(CNc2ncnc3ccc(F)cc23)cc1 | 2.96 µM (active) |  |
| COc1ccc(-c2cc(=O)c3c(O)cc(O[C@@H]4O[C@H](CO[C@@H]5O[C@@H](C)[C@H](O)[C@@H](O)[C@@H]5O)[C@@H](O)[C@H](O)[C@@H]4O)cc3o2)cc1O |  | 110% |
| COc1ccc(Cn2ccc3ccc(C(=O)NO)cc32)cc1 |  | 93.1% |
| COc1nccc(-c2c(-c3ccc(F)cc3)ncn2C2CCNCC2)n1 |  | 83.9% |
| O=C(NCCCCN1CCOCC1)c1cc2ccccc2o1 |  | 102% |
| O=C(CO)N1CCC(c2[nH]nc(-c3ccc(Cl)cc3)c2-c2ccncn2)CC1 |  | 98.3% |
| CCc1cc(-c2n[nH]c(C)c2-c2ccc3c(c2)OCCO3)c(O)cc1O | 7.43 µM (active) |  |
| O=C1NC(=O)C(=Cc2ccc(-c3ccc(F)cc3O)o2)S1 |  | 108% |
| O=C(Nc1cccc2c(=O)cc(-c3nn[nH]n3)oc12)c1ccc(OCCCCc2ccccc2)cc1 |  | 78.8% |
| CCC=CC[C@H]1C(=O)CC[C@@H]1CC(=O)OC |  | 111% |
| Cc1cc2nc3c(=O)[nH]c(=O)nc-3n(CC(O)C(O)C(O)CO)c2cc1C (stereo not given) |  | 103% |
| CC[C@H](C=C[C@@H](C)[C@H]1CC[C@H]2[C@@H]3CC=C4C[C@@H](O)CC[C@]4(C)[C@@H]3CC[C@]12C)C(C)C |  | 112% [at 23.2 µM] |
